# Bioassay records deposited in PubChem by National Center for Advancing Translational Sciences (NCATS).
# a7 integrin act: activators of alpha7 integrin expression for muscular dystrophy; actives 0.064% (n = 350,000); Potency, µM (top dose mostly 38.3 µM), for inactives: top-dose activation, usual class: activators; alpha7betagal myoblasts, beta-gal FDG fluorescence, 48 h;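 further: potency means the concentration at half of the fitted maximal effect; 100% = response of the positive control SU9516; nearly all actives have a fitted effect of over 60% in size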
#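 alpha7betagal+/- myoblasts (passage 13, 250/well) treated 48 h at 37C with compounds at 1:260 dilution of DMSO stock. Lysed, then beta-galactosidase activity read as FDG fluorescence (ex 480/em 540) after 30 min, with pre-read for autofluorescence.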
# LDHA block: blocks human lactate dehydrogenase A. purified LDHA, NADH/diaphorase-resazurin fluorescence; hits give low values. activity change, % (values are at about 110 or 230 µM). actives 0.15% (n = 480,000); in the data active means activity change below about -30%; inconclusive means mostly about -25% to -30%;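 further: plate controls were DMSO wells for no effect and wells without enzyme for full effect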
#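 Human LDH5 (2 nM) was incubated with 0.06 mM NADH and 0.2 mM pyruvate for 5 min at room temperature in Tris pH 7.4. Remaining NADH was coupled through diaphorase/resazurin, and resorufin fluorescence was read at 0 and 20 min.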
# GALK inhibitor: inhibitors of human galactokinase | Potency, µM (top dose mostly 57.5 µM), for inactives: top-dose activity change, negative = inhibition, actives largely listed as inhibitors | Purified GALK, Kinase-Glo residual ATP luminescence | actives 0.007% (n = 270,000); further: potency means the concentration at half of the fitted maximal effect
#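 Galactose (100 uM) and ATP (35 uM) were turned over by 5 nM GALK for 1 h at RT. Kinase-Glo Plus then converted the remaining ATP into a luminescent signal.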
# TrxR1 substrate: rat thioredoxin reductase 1 substrate activity. O89049. purified TrxR1 substrate turnover, NADPH consumption readout. Potency, µM (highest dose often 114 µM), inactives show top-dose activity change, negative = substrate turnover. actives 0.01% (n = 390,000); further: potency means the concentration at half of the fitted maximal effect; nearly all actives have a fitted effect of over 50% in size
# Target sequence (O89049 whole entry, looked up): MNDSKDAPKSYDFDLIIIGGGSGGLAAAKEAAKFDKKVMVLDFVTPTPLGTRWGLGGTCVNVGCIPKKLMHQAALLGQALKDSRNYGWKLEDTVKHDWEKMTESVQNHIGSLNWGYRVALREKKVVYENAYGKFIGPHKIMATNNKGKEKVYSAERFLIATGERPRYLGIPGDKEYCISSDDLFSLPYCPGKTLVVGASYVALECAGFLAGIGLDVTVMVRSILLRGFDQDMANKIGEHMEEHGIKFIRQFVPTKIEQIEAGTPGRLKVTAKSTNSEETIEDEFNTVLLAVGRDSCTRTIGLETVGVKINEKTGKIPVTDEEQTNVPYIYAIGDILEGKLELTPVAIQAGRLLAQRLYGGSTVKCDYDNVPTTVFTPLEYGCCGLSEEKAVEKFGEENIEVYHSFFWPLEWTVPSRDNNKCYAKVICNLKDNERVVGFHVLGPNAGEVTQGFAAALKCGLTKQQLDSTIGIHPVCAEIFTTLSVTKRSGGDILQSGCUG
#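 Rat TrxR1, dispensed at 90 nM, was prereduced with 400 uM NADPH (final) for 5 min at ~22 deg C, then incubated with compound 15 min before 400 uM selenite. A first-read NADPH fluorescence drop versus no-compound background flagged substrates.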
# rTrxR1 inhibitor: inhibitors of rat thioredoxin reductase 1 | O89049 | recombinant rTrxR1, NADPH fluorescence consumption, selenite substrate | Potency, µM (titrated, usually from 114 µM), without a hit: at the top dose activity change, negative = inhibition, usual class: inhibitors | actives 1% (n = 390,000); further: potency means the concentration at half of the fitted maximal effect; nearly all actives have a fitted effect of over 65% in size
#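 Rat TrxR1 (90 nM in the dispensed reagent) was pre-reduced with 400 uM NADPH for 5 min at room temperature, then incubated with compound for 15 min. After 400 uM selenite was added, NADPH fluorescence (Ex 340/Em 450 nm) was followed for 8 min.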
# PI4K2A block: blocks human PI4K2A kinase activity; purified PI4K2A, ADP-Glo luminescence, 1 h; hits give low values; activity change, negative = inhibition, % at 76.9 µM; actives 0.13% (n = 420,000); in the data active means activity change below about -50%; inconclusive means mostly about -30% to -49%;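 further: -100% = wells without enzyme as full effect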
#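 PI4K2A activity was measured by ADP-Glo luminescence: enzyme (4 ug/mL stock) and phosphatidylinositol (1.2 mM stock) in Tris pH 7.5/MgCl2/EGTA/Triton X-100 buffer were reacted with ATP (300 microM stock) for one hour at ambient temperature.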
# An asterisk follows results filed as active; u = inconclusive; x = not tested or not shown; [ ] = dose if it differs, or a comment. Rows were chosen to be rich in hits. Some 1.1% of all compounds tested hit in one or more screens of this group. Unless noted, the call rests on the fitted dose curve; in most records, active means well fitted curve in the direction sought with a large enough effect; inconclusive means small, poorly fitted or top-dose-only effect, or another doubt; inactive means no such curve, though single readings can be large; an effect the other way counts as inactive or inconclusive. Unless noted, on the % scale 0 is the no-effect control and ±100 the full control effect.
SMILES,a7 integrin act,LDHA block,GALK inhibitor,TrxR1 substrate,rTrxR1 inhibitor,PI4K2A block
O=Cc1sc(=O)n(Cc2cccc(C(=O)O)c2)c1Cl,u,4,4%,6%,3.2µM*,-8
C=CCOC(=O)/C(=C/c1ccco1)NC(=O)/C=C/c1ccccc1,-9%,0,4%,-5%,18µM*,-2
CCCCCC(=O)Nc1cc(N(C)C)nc2ccccc12,12%,-4,0%,26%,-15%,-1
CCOc1ccc(C(=O)Nc2cc(C)ccn2)cc1,-14%,3,14%,2%[57.1 µM],18%[57.1 µM],-72*
Cc1ccc(N=C2NN=C(c3cc(C)n(CC4CCCO4)c3C)CS2)cc1 (stereo unspecified),x,-5,x,x,x,x
CCS(=O)(=O)N1N=C(c2ccc(NS(C)(=O)=O)cc2)CC1c1ccccc1 (stereo unspecified),1%,-4,0%,126%,u,-2
Oc1cc2c(cc1C(c1ccc(Br)cc1)N1CCCC1)OCO2 (stereo unspecified),-42%,20,-4%,-18%[57.1 µM],2.5µM*,2
CCOC(=O)/C(=C\c1ccccc1)C(=O)c1cc(C(C)=O)c(Nc2ccccc2)s1,-52%,6,-1%,-4%,-5%,24
COc1cc(C2CC(=O)Nc3n[nH]c(Nc4ccccc4)c32)cc(OC)c1O (stereo unspecified),x,95,x,x,x,x
Clc1nc(CN2CCOCC2)nc2sc3c(c12)CCC3,-50%,-13,1%,5%,3%,-3
Fc1ccc(NC(=S)NC2CC2)cc1Cl,x,-12,x,x,x,x
Cc1c(CCOC(=O)c2ccccc2)sc[n+]1CC(=O)c1ccc(Br)cc1,-39%,-3,1%,-1%[57.1 µM],-21%,5
Cc1cc(O)c(C(c2ccccc2)N2CCN(C)CC2)c(=O)n1Cc1ccco1 (stereo unspecified),x,2,x,1%[57.1 µM],8.9µM*,-1
O=c1oc2ccccc2c(N2CCCCC2)c1CN1CCCCC1,-2%,-3,-2%,0%,25µM*,-3
N#Cc1ccc(OCC(O)Cn2cnc3ccc(Br)cc3c2=O)cc1 (stereo unspecified),x,-4,x,x,x,x
O=C(Cn1ncc(Cl)c(Cl)c1=O)NC1CCCCC1,-44%,-1,x,1%,56µM*,-2
CC(=O)c1sc(-c2cccc(F)c2)nc1C,x,-19,x,x,x,x
CCCCC(=O)NCc1ccc(-c2nc3ccccc3s2)cc1,x,-30*,x,x,x,x
COc1ccc(/C=N/NC(=O)c2nn(-c3ccc(Cl)cc3)c(=O)c3c(N)scc23)cc1,-3%[7.66 µM],15,-3%,-6%,-2%,u
C=CCCC1CN(Cc2ccco2)S(=O)(=O)c2c(F)cccc2O1 (stereo unspecified),9%,-3,x,-3%,40µM*,-6
CCc1ccc(-c2nc(CS(=O)CC(=O)NC3CCCCCC3)c(C)o2)cc1 (stereo unspecified),-23%,1,6%,0%,20µM*,-7
COC1=C/C(=C/c2c(N)n3nc(-c4ccc(C)cc4)sc3nc2=O)C=CC1=O,8%,-30*,-7%,1%[57.1 µM],16%[57.1 µM],-5
Cc1ccc(N2CCN(C(=O)c3ccccc3NC(=O)/C=C\C(=O)O)CC2)cc1,-12%,8,-1%,1%,50µM*,-1
Cc1ccc(-c2noc(-c3ccc(Br)o3)n2)s1,x,1,x,x,x,x
COc1cccc2ccn(CC(=O)NC(C)c3ccccc3)c12 (stereo unspecified),x,-2,x,x,x,x
SMILES,a7 integrin act,LDHA block,GALK inhibitor,TrxR1 substrate,rTrxR1 inhibitor,PI4K2A block
COc1ccc(CN2CCN(C(C)C(=O)N(C)Cc3cccc(F)c3)CC2)cc1OC (stereo unspecified),9%,-34*,-4%,-2%,9%,-5
CCn1c(CCC(N)=O)nnc1SCC(=O)c1cc(C)n(C2CC2)c1C,-4%,0,x,1%,18%,-53*
Cn1nc(C(=O)NCC2CCN(C3CC3)C2)c2ccccc2c1=O (stereo unspecified),x,-3,x,x,x,x
CS(=O)(=O)C1=NSC2=NC(=O)/C(=C\c3cccn3-c3ccc(Cl)cc3)C(=N)N21,23%,-109*,-6%,-6%,-20%,-7
Cc1ccc(-c2ccccc2NC(=O)CS(=O)CC(=O)Nc2ccc(C)c(Cl)c2)o1 (stereo unspecified),-5%,5,7%,1%,3.5µM*,-16
Cc1cc(C)c(S(=O)(=O)NCC(c2ccco2)S(=O)(=O)c2ccccc2)c(C)c1 (stereo unspecified),x,3,x,6%[57.1 µM],4%[57.1 µM],4
O=C(O)c1ccc(N/N=C/c2ccc3nccnc3c2)cc1,-6%,-3,15%,-17%,-11%,-55*
COc1ccccc1CN1CC(C(=O)N(C)Cc2ccncc2C)CCC1=O (stereo unspecified),-1%,-5,-5%,8%,9%,1
COc1ccc(Br)cc1/C=N/O,x,2,x,x,x,x
CCOC(=O)c1sc(=N)n(-c2ccc(OC)cc2)c1C,2µM*,2,-4%,-9%,0%,-6
CC(C)C(=O)NC(=S)Nc1ccc(Cl)cc1,x,-3,x,x,x,x
CSc1ccc(/C=C/C(=O)c2ccc(S(=O)(=O)NCC(=O)O)cc2)cc1,x,4,x,x,x,x
Cn1c(=O)[nH]c(=O)c2c1nc(N1CCN(CC(N)=O)CC1)n2Cc1ccc(Cl)cc1Cl,x,-2,x,x,x,x
COc1ccc(C=O)cc1COc1ccc(C=O)cc1,x,1,x,x,x,x
CC1CCCCC1NC(=O)COCc1cc(-c2cccs2)on1 (stereo unspecified),-30%,1,0%,4%,45µM*,-20
COc1ccc(OC)c(C2C(C(=O)c3ccc(C)o3)=C(O)C(=O)N2CCN2CCOCC2)c1 (stereo unspecified),-44%,1,8%,-2%,u,0
O=C(Cn1ncc(Cl)c(Cl)c1=O)NC1CCS(=O)(=O)C1 (stereo unspecified),-9%,-1,7%,-2%,13µM*,-16
COc1ccc(CCNc2oc(-c3cccc4ccccc34)nc2C#N)cc1OC,x,-8,x,x,x,x
Cc1nc(C#N)c(NCC(c2cccs2)N2CCOCC2)o1 (stereo unspecified),x,0,x,x,x,x
CN(C)/[N+]([O-])=N\Oc1cc(OC(=O)c2ccc(N)cc2)c([N+](=O)[O-])cc1[N+](=O)[O-],x,9,x,-16%,-33%,x
COc1ccccc1OCC(=O)Sc1ccc(Cl)cc1,x,-2,x,x,x,x
CCC(=O)NCc1ccc(-c2nc3ccccc3s2)cc1,x,-31*,x,x,x,x
